From PubChem BioAssay
Most compounds without a hit are left out; they make up all but 5.1% or so of the library.
ANO1 block: inhibitors of mouse TMEM16A calcium-activated chloride channel. 310,000 tested, 1.2% active. Q8BHY3. normalized B-score (activity score, 25-100; higher = stronger inhibition) at 10 µM. HEK293 TMEM16A/YFP iodide influx fluorescence, ionomycin. AID 588511;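 active means ratio plate-corrected score three or more library SD toward inhibition, starting fluorescence score within five deviations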;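 further: score derived from kinetic fluorescence span divided by baseline fluorescence per well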
Target sequence (Q8BHY3 whole entry, looked up): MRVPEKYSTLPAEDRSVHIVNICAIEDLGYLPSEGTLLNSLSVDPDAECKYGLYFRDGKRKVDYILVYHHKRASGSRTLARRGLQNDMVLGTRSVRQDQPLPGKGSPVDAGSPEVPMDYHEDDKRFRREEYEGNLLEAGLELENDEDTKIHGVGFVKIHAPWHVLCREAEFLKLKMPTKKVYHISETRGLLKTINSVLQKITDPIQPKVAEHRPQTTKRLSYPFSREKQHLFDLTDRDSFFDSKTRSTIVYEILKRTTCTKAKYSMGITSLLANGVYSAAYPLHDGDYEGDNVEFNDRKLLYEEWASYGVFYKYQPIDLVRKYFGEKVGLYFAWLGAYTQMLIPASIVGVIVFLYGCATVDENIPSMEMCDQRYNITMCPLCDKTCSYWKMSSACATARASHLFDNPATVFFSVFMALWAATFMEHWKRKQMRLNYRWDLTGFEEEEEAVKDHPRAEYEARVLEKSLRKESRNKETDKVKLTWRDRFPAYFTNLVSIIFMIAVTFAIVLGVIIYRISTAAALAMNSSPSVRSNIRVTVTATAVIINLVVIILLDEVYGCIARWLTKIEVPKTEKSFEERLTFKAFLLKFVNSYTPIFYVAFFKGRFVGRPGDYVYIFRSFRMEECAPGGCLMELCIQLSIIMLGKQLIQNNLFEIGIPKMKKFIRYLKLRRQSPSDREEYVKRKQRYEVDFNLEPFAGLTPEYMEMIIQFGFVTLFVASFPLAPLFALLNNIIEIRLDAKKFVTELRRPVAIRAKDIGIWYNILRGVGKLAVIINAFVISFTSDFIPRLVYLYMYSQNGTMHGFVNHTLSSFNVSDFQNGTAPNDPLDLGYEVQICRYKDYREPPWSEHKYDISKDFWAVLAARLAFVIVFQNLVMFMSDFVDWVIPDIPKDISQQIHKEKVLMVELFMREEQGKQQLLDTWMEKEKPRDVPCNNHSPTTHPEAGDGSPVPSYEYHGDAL
MPTP inh: permeability transition pore inhibition; isolated mouse mitochondria, Ca2+ swelling absorbance, 30 min; inhibition, % at 10 µM; 360,000 tested, 1.4% active; AID 602449;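 active means inhibition of 50% or more, scaled per plate between neutral and stimulator controls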;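 further: 0% = DMSO wells given calcium and 100% = 1 mM EGTA wells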
CRFBP-R2 block: CRF-BP/CRF-R2 complex antagonism; 350,000 tested, 0.59% active; inhibition, % at 11.8 µM; HEK293 CRF-R2/CRF-BP, CRF-induced calcium fluorescence;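 active means inhibition of the ligand-induced calcium signal above about 50% at the single tested concentration, limit read from the data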
CRFBP-R2 agonist: CRF-BP/CRF-R2 complex agonism; HEK293 CRF-R2/CRF-BP, calcium dye fluorescence (FLIPR); percent of saturating CRF peptide response; activation, % at 13.2 µM; AID 588473; 350,000 tested, 0.46% active;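 active means activation of at least 50%, plus an integration ratio under a set limit after plate pattern correction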;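 further: plate controls were neutral control wells without compound for no effect and CRF at EC100 for full effect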
NR3A LBD binder: NR3A (human) ligand-binding domain modulation. Tm shift relative to glycine control, % at 25 µM. 340,000 tested, 2.5% active. NR3A LBD differential scanning fluorimetry, Tm shift; 0% = protein alone, 100% = glycine-bound protein;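 active means melting temperature shift of at least 10% of the positive control shift, at one fixed dose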
TMEM16A act: mouse TMEM16A channel activation, primary screen; HEK293 TMEM16A/YFP-H148Q/I152L, iodide quench fluorescence; hits give low values; B-score at 10 µM; 340,000 tested, 0.3% active;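 active means fluorescence-ratio B-score plate-corrected deviation score at least 3 library SD below zero, with starting fluorescence score within 5 deviations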;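 further: channel opened by trigger with iodide after compound preincubation; score built on the fluorescence ratio of max minus min over baseline; more negative score means more quench and so TMEM16A activation or potentiation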
The depositor's hits bear a star; i = inactive; nt = not tested or not shown.

SMILES	ANO1 block	MPTP inh	CRFBP-R2 block	CRFBP-R2 agonist	NR3A LBD binder	TMEM16A act
COc1ccc(OCC(O)CN2CCC(CN3C(=O)c4cccc5cccc(c45)C3=O)CC2)cc1 (configuration not stated)	i	19	-3	-5	-2	i
CCOC(=O)c1cc(-c2ccccc2C)nn1CC1CC(c2ccc(OC)cc2)=NO1 (configuration not stated)	nt	2	6	1	0	i
COc1ccc(OC)c(NS(=O)(=O)c2c(C(=O)N3CCCCCC3)c(C)n(C)c2C)c1	i	0	3	-1	3	i
Cc1cc(Nc2nc3ccccc3nc2Cl)n(-c2ccc([N+](=O)[O-])cc2)n1	100*	38	-7	6	-3	i
CCOC(=O)C1CCN(C(=O)c2cc(S(=O)(=O)N3CCOCC3)ccc2C)CC1	nt	-2	6	1	4	i
CCOC(=O)C1(Cc2ccccc2C(F)(F)F)CCN(CCCn2cccn2)CC1	i	0	-4	0	1	-6.6*
O=c1c2ccccc2nc(COc2ccccc2)n1/N=C/c1cn[nH]c1-c1ccccc1	i	-10	-4	2	-3	-6.5*
CCOC(=O)/C(=C/C=C1\Sc2cc(OCC)c(OCC)cc2N1CC)C(C)=O	i	0	-320	279*	1	i
CCCCn1c(N)c(N(CC(C)C)C(=O)CSc2nnc(-c3ccc(Cl)cc3)o2)c(=O)[nH]c1=O	i	0	11	1	10*	i
Cc1cccc(N(Cc2ccccc2)C(=O)c2ccc(CS(C)(=O)=O)cc2)c1	i	-1	-5	0	14*	i
O=C(Nc1cccc(Br)c1)c1ccn[nH]1	i	8	25	0	27*	i
O=C(/C=C/c1ccc(N2CCCCC2)c([N+](=O)[O-])c1)c1ccc(O)cc1	i	2	-43	-3	11*	i
Cc1[nH]c2ccccc2c1/C=C(\C#N)C(=O)NCc1ccccc1	i	0	-12	0	-9	i
Cc1ccc(/C=N/c2sc3c(c2C(N)=O)CCCC3)o1	i	-2	-11	-1	-2	i
O=C(c1cccs1)N1C[C@@H](n2cc(C3CC3)nn2)[C@H](O)C[C@@H]1c1ccccc1	nt	0	4	-1	nt	nt
N/C(=N\OCC(=O)Nc1ccccc1)c1nonc1N	i	-1	69*	-4	0	i
CCn1nc(C)c(CNC(=O)C2CCC(=O)N(CCc3ccc(Cl)cc3)C2)c1C (configuration not stated)	i	-1	1	4	-1	i
Nc1c(C(=O)Nc2ccc(S(=O)(=O)N3CCCC3)cc2)sc2nc3cc4c(cc3cc12)CCC4	i	21	-61	25	7	i
O=C(CCCOc1ccc(Cl)cc1Cl)N/N=C/c1ccco1	i	2	-2	1	-5	i
Cc1cc(C(C#N)c2ccccc2)n2ncnc2n1 (configuration not stated)	i	-1	7	-2	3	i
CCCCNc1c2c3c(cccc3n(C)c1=O)C(=O)c1ccccc1-2	i	2	-272	239*	-34	i
COc1ccc(S(=O)(=O)NCc2cccnc2)c(Cl)c1Cl	nt	2	6	1	nt	nt
O=C(COc1ccc(S(=O)(=O)NC2CCCCC2)cc1Cl)NCc1cccnc1	i	-1	80*	-4	2	i
Cc1ccc(Nc2n[nH]c(C)c2[N+](=O)[O-])cc1	i	1	16	-3	2	i
COc1cccc(C2CC(c3cccs3)=NN2C(=O)c2ccco2)c1O (configuration not stated)	i	-2	67*	-1	0	i
SMILES	ANO1 block	MPTP inh	CRFBP-R2 block	CRFBP-R2 agonist	NR3A LBD binder	TMEM16A act
COC(=O)c1scc(C)c1NC(=O)c1ccc(Cl)cc1	i	0	16	-2	1	i
CCCC(=O)Nc1nnc(Sc2ccc(N(C)C)cc2)s1	i	6	69*	-1	4	i
Cc1ccc(NC(=O)Cn2ncn3c(cc4ccccc43)c2=O)cc1F	i	1	60*	-1	-13	i
O=[N+]([O-])c1ccc(O)c2ncccc12	i	-30	13	6	-11	i
CC[C@H]1C=C[C@@H](C(C(=O)OC)C(=O)OC)CN1C(C)=O	nt	0	2	-1	0	nt
Cc1cccc(S(=O)(=O)c2c(N)n(/N=C/c3ccccc3)c3nc4ccccc4nc23)c1	i	4	-13	1	2	i
COc1ccc(NC(=S)Nc2ccc3cn[nH]c3c2)cc1	i	1	3	-1	10	i
O=C(N/N=C/c1c(Cl)[nH]c2ccccc12)c1ccc2c(c1)OCCO2	i	1	3	0	18*	i
Cn1c(N)c(C(=O)N/N=C/c2ccccc2)sc1=S	i	-1	5	-1	33*	i
CCc1ccc2nc(NC(=O)CN3C(=O)NC4(CCCC4)C3=O)sc2c1	nt	-1	-40	0	11*	i
CC1CCN(S(=O)(=O)c2ccc(NC(=O)C3CCCCC3C(=O)O)cc2)CC1 (configuration not stated)	nt	-1	9	0	11*	i
O=C(NC1CCN(Cc2ccccc2)CC1)c1cccc(S(=O)(=O)Nc2cc(C(F)(F)F)ccc2Cl)c1	25*	4	-9	-3	2	i
O=C(CS(=O)(=O)c1ccc(Cl)cc1)Nc1nccs1	nt	-1	3	-2	nt	nt
COc1ccccc1-c1cc(C(=O)N2CCc3ccccc3C2)c2ccccc2n1	100*	nt	nt	nt	nt	nt
CC1CCCCN1C(=O)CSc1nnc(-c2ccccc2O)o1 (configuration not stated)	i	0	-6	0	0	i
COC(=O)CN1C(=S)N(c2ccc(Cl)cc2)C(=O)C1CC(=O)Nc1ccc(F)cc1 (configuration not stated)	i	0	-7	0	27*	i
CCc1cc2c(cc3c(=O)n(CC(=O)N4CCN(C)CC4)ncn32)s1	i	-1	4	-2	-1	i
